Measurements: PubChem BioAssay (EPA / NIEHS)
Activity calls are given as the source filed them. The calls were made as follows: active = hit-call score of the fitted dose curve at least 0.9, where 1 is the maximum; inactive = score below 0.9.

Experiment: ATG_MRE_CIS: Attagene CIS-FACTORIAL HepG2 Assay for human Metal Responsive Element (MRE) (AID 2282954)
Settings: HepG2 MRE cis-reporter transcription, Attagene multiplex; actives raise or lower the signal
Description: ATG_CIS is a cell-based, multiplexed-readout assay that uses HepG2, a human liver cell line, with measurements taken at 24 hours after chemical dosing in a 24-well plate.ATG_MRE_CIS is one of 52 assay component(s) measured or calculated from the ATG_CIS assay. It is designed to make measurements of mRNA induction, a form of inducible reporter, as detected with fluorescence intensity signals by Reverse transcription polymerase chain reaction (RT-PCR) and Capillary electrophoresis technology.Data from the assay component ATG_MRE_CIS was analyzed into 1 assay endpoint. This assay endpoint, ATG_MRE_CIS, was analyzed with bidirectional fitting relative to DMSO as the negative control and baseline of activity. Using a type of inducible reporter, measures of mRNA for gain or loss-of-signal activity can be used to understand the reporter gene at the transcription factor-level as they relate to the gene MTF1. Furthermore, this assay endpoint can be referred to as a primary readout, because this assay has produced multiple assay endpoints where this one serves a reporter gene function. To generalize the intended target to other relatable targets, this assay endpoint is annotated to the dna binding intended target family, where the subfamily is zinc finger.
Human liver HepG2 cells are transiently transfected with multiple reporter transcription units (MRTUs) in 6-well plates using FuGene 6 reagent (Roche; 3 ml FuGene/1 mg DNA). The MRTU constructs are regulated by a cis-regulating element (promoter). […] A major difference between the CIS and TRANS system is that in CIS activities of endogenous TFs are measured, whereas the TRANS assay evaluates changes in activities of exogenous, chimeric NR-Gal4 proteins. […] At the end of 24 hour incubation, total RNA was isolated using TriZol reagent (Invitrogen). The isolated RNA is then reverse-transcribed using oligo(dT) primer and Mo-MLV reverse transcriptase (Invitrogen) with DNAse I (Ambion) treatment for 30 min. The one-tenth of the produced cDNA was amplified by PCR using Taq DNA polymerase (Invitrogen) and two reporter sequence-specific primers. The PCR products were fluorescently labeled by primer extension with 6-arboxyfluorescein (6-FAM) 5'-labeled reporter sequence-specific primer (2 min at 95 C, 20 s at 68 C and 10 min at 72 C) and these products were digested with 5U of HpaI (New England Biolabs) for 2h at 37 C. The fragments were purified using Qiaquick PCR columns (Qiagen), analyzed on an ABI 3130xL genetic analyzer (Applied Biosystems) with peak positions identified by using a set of X-rhodamine (ROX)-labeled MapMarker1000 molecular weight standards (BioVentures). The raw capillary electrophoresis data was processed using Attagraph software (Attagene).

Compound | outcome | AC50
Cc1ccc2c(c1)OCC(=O)CO2 | inactive | 
CCc1ccc(C)nc1 | inactive | 
CSc1ccc(O)cc1C | inactive | 
CO[Si](CCCOCC1CO1)(OC)OC (stereo not given) | inactive | 
CCOC(OCC)OCC | inactive | 
OCC(O)CC(F)(F)C(F)(F)C(F)(F)C(F)(F)F (stereo not given) | inactive | 
O=C1c2ccccc2C(=O)c2c(Cl)cccc21 | inactive | 
O=C(Cl)C(F)(F)C(F)(F)C(F)(F)C(F)(F)C(F)(F)C(F)(F)F | inactive | 
O=C(O)C(F)(F)OC(F)(F)C(F)(F)OC(F)(F)C(F)(F)OC(F)(F)F | inactive | 
O=C(O)C(F)(F)C(F)(F)C(F)(F)OC(F)(F)F | inactive | 
CCc1cc(Cc2cc(CC)c(N)c(CC)c2)cc(CC)c1N |  | 26.1 µM (active)
NCC(F)(F)C(F)(F)C(F)(F)C(F)(F)C(F)(F)C(F)(F)F | inactive | 
Nc1cc([N+](=O)[O-])cc(Cl)c1O | inactive | 
COC(=O)c1ccc(C=O)cc1 | inactive | 
Brc1ccccn1 | inactive | 
Cc1ccc([N+](=O)[O-])c(C)c1 | inactive | 
COCCC(=O)OC | inactive | 
Cc1cccc(C)n1 | inactive | 
CC(C)(C)c1cc(CCC(=O)NCCCCCCNC(=O)CCc2cc(C(C)(C)C)c(O)c(C(C)(C)C)c2)cc(C(C)(C)C)c1O | inactive | 
O=C(c1ccccc1)c1ccc(Cl)cc1 |  | 57.5 µM (active)

Compound | outcome | AC50
OCCCCl | inactive | 
CO[Si](C)(CCC(F)(F)C(F)(F)C(F)(F)C(F)(F)C(F)(F)C(F)(F)F)OC | inactive | 
O=S(=O)(O)CCC(F)(F)C(F)(F)C(F)(F)C(F)(F)C(F)(F)C(F)(F)C(F)(F)C(F)(F)F | inactive | 
CC1=CC2C3C=CC(C3)C2C1C (stereo not given) |  | 65.8 µM (active)
C#CC(O)CCC (stereo not given) | inactive | 
CC(C)=CCCC(C)O (stereo not given) | inactive | 
O=C1C=CC(=O)N1c1ccc(Cc2ccc(N3C(=O)C=CC3=O)cc2)cc1 | inactive | 
C=CC(=O)OCCC(F)(F)C(F)(F)C(F)(F)C(F)(F)F | inactive | 
O=C(O)C(F)(F)C(F)(F)C(F)(F)C(F)(F)C(F)(F)C(F)(F)C(F)F | inactive | 
CCOC(C=C(C)CCC=C(C)C)OCC | inactive | 
Nc1cccnc1N | inactive | 
OCCCc1cccnc1 | inactive | 
O=C(c1ccccc1)c1ccc(O)cc1O | inactive | 
CC(C)C(=O)OCc1ccccc1 | inactive | 
CC1CCCCC1 | inactive | 
Cc1cc(C)c(O)c(C(C)(C)C)c1 | inactive | 
O=c1[nH]cccc1O | inactive | 
CCN(CC)c1ccc(C=O)cc1 | inactive | 
OCC(F)(F)C(F)(F)C(F)(F)C(F)(F)C(F)(F)C(F)(F)CO | inactive | 
CC(C)CC=C(C=O)c1ccccc1 | inactive | 
